Experimental findings from PubChem BioAssay (NCATS) are described below.

Results filed as inconclusive are left out. Calls of active or inactive are those of the source. Unless noted, calls come from the whole dose curve; as a rule, active = well fitted curve in the direction sought with a large enough effect; inconclusive = small, poorly fitted or top-dose-only effect, or another doubt; inactive = no such curve, though single readings can be large; an effect the other way counts as inactive or inconclusive.

In experiment [1] the target is Mitogen-activated protein kinase 10 (Mus musculus) (UniProt Q61831). Kind of experiment: JNK3 AlphaScreen Assay (AID 530; active = well fitted curve in either direction with a large enough effect, not every such curve was filed as active;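 note: kinase came from lysate of stimulated human HepG2 cells; signal reports phosphorylation of biotinylated GST-cJun 1-79 at Ser73 with 10 µM ATP; series mostly up to about 57 µM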). An outline of the steps: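 Inhibitors reduce antibody binding to phosphorylated biotin-cJun, lowering AlphaScreen luminescence. Lysates from HepG2 cells pre-activated by IL-1beta plus TNF-alpha supplied JNK3; compounds were titrated.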
The nature of experiment [2]: MultiTox-Fluor Cytotoxicity Assay - LYMP1-001 - Live Cells (AID 947). Note: potency is the fitted concentration of half-maximal effect.
Experiment [3] in a line: MultiTox-Fluor Cytotoxicity Assay - LYMP1-003 - Live Cells (AID 962).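 Note: potency is the fitted concentration of half-maximal effect; cells exposed to compound for 16 hours at 37 °C.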 The method in brief:
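LYMP1-003 lymphoblastoid cells, 2500/well in complete medium, treated 16 h at 37 C; live-cell protease cleavage of GF-AFC read by fluorescence (Ex/Em 405/510) after 60 min reagent; AC50 from Hill fits of concentration-response.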

Experiment [4] is described as follows: Cell Viability - LYMP2-013 (AID 970). Note: potency is the fitted concentration of half-maximal effect; nearly all actives have a fitted effect of over 55% in size. The method in brief: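 Human lymphoblastoid LYMP2-013 cells, 2500/well, treated 24 h at 37 C in complete medium; viability as intracellular ATP by CellTiter-Glo luminescence after 30 min. AC50 from Hill fits of qHTS concentration-response.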
Experiment [5] can be described thus: Cell Viability - LYMP2-015 (AID 971). Note: potency is the fitted concentration of half-maximal effect; nearly all actives have a fitted effect of over 55% in size. The method in brief:
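LYMP2-015 human lymphoblastoid cells (2500/well) in complete medium, compound-treated 24 h at 37 C; viability read as cellular ATP by CellTiter-Glo luminescence after 30 min at room temperature. AC50 from Hill-equation fits of qHTS concentration-response data.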

A short description of experiment [6]: Cell Viability - LYMP2-017 (AID 972). Note: potency is the fitted concentration of half-maximal effect; nearly all actives have a fitted effect of over 55% in size. An outline of the steps:
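LYMP2-017 human lymphoblastoid cells (2500/well) settled 5 hr at 37 C, then exposed to compound 24 hr at 37 C in complete medium. Viability taken as intracellular ATP by CellTiter-Glo luminescence after 30 min at RT; AC50 from Hill fits.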

Experiment [7] is described as follows: Cell Viability - LYMP2-019 (AID 973). Note: potency is the fitted concentration of half-maximal effect; nearly all actives have a fitted effect of over 55% in size. An outline of the steps:
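Human lymphoblastoid LYMP2-019 cells (2500/well) preincubated 5 h at 37 C, then treated 24 h at 37 C in complete medium. Viability by CellTiter-Glo ATP luminescence after 30 min at room temperature; AC50 from Hill fits.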

The nature of experiment [8]: Cell Viability - LYMP2-021 (AID 974). The method in brief: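 Human lymphoblastoid LYMP2-021 cells, 2500/well in complete medium, treated 24 hours at 37 C. Intracellular ATP by CellTiter-Glo luminescence (30 min, RT); AC50 from Hill fits of concentration-response.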
A short description of experiment [9]: Cell Viability - LYMP2-023 (AID 975). The method in brief: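 LYMP2-023 human lymphoblastoid cells, 2500/well, preincubated 5 hr at 37 C, then compound-treated 24 hr at 37 C in complete medium. CellTiter-Glo luminescence (ATP) after 30 min at room temperature; AC50 from Hill-equation fits; tetraoctylammonium bromide positive control.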
A short description of experiment [10]: Cell Viability - LYMP2-006 (AID 978). Note: potency is the fitted concentration of half-maximal effect; nearly all actives have a fitted effect of over 60% in size. The method in brief: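 Cells are seeded at 2500 per well and rested 5 hr at 37 C. Compounds are added across a concentration series for 24 hr at 37 C, after which ATP is quantified by luciferase luminescence.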
A short description of experiment [11]: Cell Viability - LYMP2-007 (AID 979).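 Note: potency is the fitted concentration of half-maximal effect; cells exposed to compound for 24 h before reading; nearly all actives have a fitted effect of over 60% in size.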 The method in brief:
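Human lymphoblastoid LYMP2-007 cells (2500/well) preincubated 5 h at 37 C, then treated 24 h at 37 C in complete medium. Viability by CellTiter-Glo ATP luminescence after 30 min at room temperature; AC50 from Hill fits.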

Experiment [12] can be described thus: Cell Viability - LYMP2-008 (AID 980). Note: potency is the fitted concentration of half-maximal effect; nearly all actives have a fitted effect of over 60% in size. An outline of the steps:
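LYMP2-008 lymphoblastoid cells (2500/well) plated 5 h, then treated 24 h at 37 C in complete medium. Viability read as intracellular ATP by CellTiter-Glo luminescence after 30 min at room temperature; AC50 from Hill fits.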

A short description of experiment [13]: Cell Viability - LYMP2-012 (AID 982).
Experiment [14] is described as follows: Cell Viability - LYMP2-014 (AID 983). Note: potency is the fitted concentration of half-maximal effect; nearly all actives have a fitted effect of over 50% in size. The method in brief: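 LYMP2-014 human lymphoblastoid cells, 2500/well, treated 24 h at 37 C in complete medium; viability by CellTiter-Glo ATP luminescence after 30 min at room temperature. AC50 from Hill fits of qHTS concentration-response; tetraoctylammonium bromide positive control.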
Experiment [15] is described as follows: Cell Viability - LYMP2-016 (AID 984). An outline of the steps:
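Cells were seeded at 2500 per well and rested 5 hr before a 24 hr compound exposure at 37 C. Viability was then gauged as cellular ATP by luciferase luminescence, with AC50 values fitted to the Hill equation.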

Experiment [16] can be described thus: Cell Viability - LYMP2-018 (AID 985). Note: potency is the fitted concentration of half-maximal effect; nearly all actives have a fitted effect of over 50% in size. The method in brief:
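Human lymphoblastoid LYMP2-018 cells, 2500/well, settled 5 hr at 37 C then exposed to compound 24 hr at 37 C; intracellular ATP measured by CellTiter-Glo luminescence. AC50 from Hill-equation concentration-response fits.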

Experiment [17] in a line: Cell Viability - LYMP2-020 (AID 986). An outline of the steps: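 Human lymphoblastoid LYMP2-020 cells (2500/well) preincubated 5 h at 37 C, then treated 24 h at 37 C. Viability measured as intracellular ATP by CellTiter-Glo luminescence after 30 min at room temperature; AC50 from Hill fits.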
Experiment [18] in a line: Cell Viability - LYMP2-024 (AID 988). Note: potency is the fitted concentration of half-maximal effect; nearly all actives have a fitted effect of over 60% in size. The method in brief: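 Human lymphoblastoid LYMP2-024 cells (2500/well) rested 5 hr, then treated with compound for 24 hr at 37 C in complete medium. Viability was measured as intracellular ATP by CellTiter-Glo luminescence. AC50 values came from Hill-equation fits.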
Experiment [19] in a line: Cell Viability - LYMP2-026 (AID 989). Note: potency is the fitted concentration of half-maximal effect; nearly all actives have a fitted effect of over 50% in size. An outline of the steps:
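Human lymphoblastoid LYMP2-026 cells, 2500/well, exposed to compound 24 h at 37 C in complete medium. Viability as intracellular ATP by CellTiter-Glo luminescence; AC50 from Hill fits of qHTS concentration-response.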

In experiment [20] the target is Nuclear receptor ROR-gamma (Homo sapiens) (UniProt P51449). Kind of experiment: qHTS assay for small molecule antagonists of the retinoid-related orphan receptor gamma (ROR-gamma) signaling pathway (AID 651802). An outline of the steps: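 CHO cells with TET-inducible ROR-gamma and RORE-luciferase reporter, dosed then doxycycline-induced. After 16 h at 37C, One-Glo luminescence read; decreased signal indicates antagonism.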
Chain of Nuclear receptor ROR-gamma (Homo sapiens) (P51449 whole entry, looked up): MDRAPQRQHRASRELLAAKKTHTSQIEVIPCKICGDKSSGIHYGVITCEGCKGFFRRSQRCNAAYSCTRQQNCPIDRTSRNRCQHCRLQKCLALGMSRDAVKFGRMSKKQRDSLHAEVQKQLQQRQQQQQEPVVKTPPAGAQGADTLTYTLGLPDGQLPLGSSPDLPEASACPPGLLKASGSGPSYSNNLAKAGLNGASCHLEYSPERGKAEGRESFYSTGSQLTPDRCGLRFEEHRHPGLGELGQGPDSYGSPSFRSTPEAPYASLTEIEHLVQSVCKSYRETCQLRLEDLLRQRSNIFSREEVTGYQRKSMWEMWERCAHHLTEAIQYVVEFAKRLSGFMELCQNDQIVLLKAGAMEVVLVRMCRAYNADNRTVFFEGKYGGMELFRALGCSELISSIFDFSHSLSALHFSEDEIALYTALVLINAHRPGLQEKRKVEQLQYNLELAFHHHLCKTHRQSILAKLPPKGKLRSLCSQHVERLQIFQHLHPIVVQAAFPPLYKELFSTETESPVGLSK

As to `C=C(CC1(CNP(=O)(c2ccccc2)c2ccccc2)CC1)c1ccccc1`, the compound was called inactive in [1].

With `COC(=O)[C@]1(C)C[C@H]1[C@H](NP(=O)(c1ccccc1)c1ccccc1)c1ccccc1`, the outcome in experiment [1] was inactive.

In the case of `O=Nc1ccc(Nc2ccccc2)cc1`, the Potency in experiment [2] was 7.94 µM (active); in [3], 6.31 µM (active); in experiment [4] it was 10 µM (active); in experiment [5], 3.98 µM (active); in [6], 6.31 µM (active); in experiment [7], 3.98 µM (active). Moreover, the Potency in [8] is 5.01 µM (active); in experiment [9] it was 6.31 µM (active); in [10], 7.94 µM (active); in experiment [11], 5.01 µM (active); in [12], 7.94 µM (active); in [13], 7.94 µM (active). For the same compound, the Potency in [14] was 6.31 µM (active); in experiment [15] it was 6.31 µM (active); in experiment [16], 3.98 µM (active); in [17], 5.01 µM (active); in [18], 2.51 µM (active); in experiment [19], 6.31 µM (active). Besides, in experiment [20], the Potency was 7.5 µM (active).

`C=CC(=O)OCC(CO)(COC(=O)C=C)COC(=O)C=C`: the Potency in [2] was 6.31 µM (active); in experiment [3], 3.98 µM (active); in [4], 5.01 µM (active); in [5], 5.01 µM (active); in experiment [6], 5.01 µM (active); in experiment [7], 3.98 µM (active). The Potency in [8] is 3.98 µM (active); in experiment [9], 6.31 µM (active); in experiment [10], 5.01 µM (active); in experiment [11], 5.01 µM (active); in [12], 5.01 µM (active); in experiment [13] it was 3.98 µM (active). In addition, the Potency is 5.01 µM (active) in experiment [14]; 5.01 µM (active) in [15]; 3.98 µM (active) in [16]; 3.98 µM (active) in [17]; 3.16 µM (active) in experiment [18]; 6.31 µM (active) in experiment [19]. In experiment [20], the Potency is 4.22 µM (active).

In the case of `c1cc(OCC2CO2)cc(OCC2CO2)c1` (stereo unspecified), the Potency in [4] is 50.1 µM (active); in [5], 39.8 µM (active); in experiment [6], 39.8 µM (active); in experiment [7], 39.8 µM (active); in experiment [8], 39.8 µM (active); in experiment [9], 50.1 µM (active). Further, the Potency in experiment [10] was 39.8 µM (active); in [11] it was 39.8 µM (active); in [12] it was 39.8 µM (active); in experiment [13], 31.6 µM (active); in [14], 39.8 µM (active); in experiment [15], 25.1 µM (active). Also, the Potency is 31.6 µM (active) in experiment [16], 39.8 µM (active) in experiment [17], 39.8 µM (active) in experiment [18] and 39.8 µM (active) in experiment [19].
